Compound activity: PubChem BioAssay, The Scripps Research Institute Molecular Screening Center
Shown are actives, neighbours in structure and some others; about 2.3% of the full set was active somewhere.
CHO-K1 Ca ag: counter-screen for M1 agonists: effect in parental CHO-K1 cells. Fluo-8 calcium fluorescence; scaled to maximal ATP response, vehicle zero. activation, % at 3 µM. 0.48% of 360,000 active. AID 602248; in the data active means activation above about 15%;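 further: untransfected CHO-K1 host cells lacking M1 receptor as counterscreen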
CHRM1 agonist: agonists of human M1 muscarinic receptor; P11229; 0.33% of 360,000 active; activation, % at 3 µM; AID 588814; CHO-K1 hM1, Fluo-8 calcium fluorescence, agonist mode; 0% DMSO, 100% acetylcholine EC100;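 active means activation above the run's mean compound activation plus 3 SD, cut at about 16% in these data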;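 further: peak over basal fluorescence ratio within a 140 s kinetic read after compound addition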
Target sequence (P11229 whole entry, looked up): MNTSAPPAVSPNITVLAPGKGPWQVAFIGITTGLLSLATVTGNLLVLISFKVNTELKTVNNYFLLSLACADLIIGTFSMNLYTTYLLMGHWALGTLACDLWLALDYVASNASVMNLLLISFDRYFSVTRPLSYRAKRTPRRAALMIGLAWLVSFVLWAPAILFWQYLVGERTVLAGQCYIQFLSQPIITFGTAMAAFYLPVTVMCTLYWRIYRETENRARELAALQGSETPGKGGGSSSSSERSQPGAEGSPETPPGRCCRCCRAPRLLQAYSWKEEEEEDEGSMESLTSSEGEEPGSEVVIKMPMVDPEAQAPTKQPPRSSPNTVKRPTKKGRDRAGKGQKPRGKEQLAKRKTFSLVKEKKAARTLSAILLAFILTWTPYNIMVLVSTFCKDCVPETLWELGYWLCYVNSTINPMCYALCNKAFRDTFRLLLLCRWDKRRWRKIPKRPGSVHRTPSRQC
CHRM1 PAM: potentiates human M1 receptor response to acetylcholine; P11229; CHO-K1 hM1, Fluo-8 calcium fluorescence, ACh EC20; 0% = ACh EC20, 100% = maximal ACh; activation, % at 3 µM; 0.088% of 360,000 active; in the data active means activation above about 19%, passing the limit was not always enough
CHO-K1 Ca antag: nonselective inhibitor or artifact in parental CHO-K1 cells | ATP-induced calcium, Fluo-8 fluorescence | inhibition, % at 3 µM | 0.6% of 360,000 active | AID 602250;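 active means inhibition above a per-plate cutoff, the plate's mean sample inhibition plus 3 SD, cut at about 24% in these data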;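 further: 0% = DMSO plus EC80 ATP and 100% = DMSO alone without ATP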
M1 antag: human CHRM1 antagonism | 1.3% of 360,000 active | CHO-K1 hM1, Fluo-8 calcium fluorescence, ACh EC80 antagonist | P11229 | inhibition, % at 3 µM;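 active means percent inhibition above its own plate's cutoff, namely the mean of that plate's compound wells plus 3 SD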;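 further: peak over basal fluorescence ratio during 140 s after agonist addition; 0% = ACh EC80 plus DMSO and 100% = DMSO alone without agonist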
M1 PAM parental: counter-screen for M1 PAMs: effect in parental CHO-K1 cells; ATP EC20, Fluo-8 calcium fluorescence; 0% at ATP EC20, 100% at ATP max; activation, % at 3 µM; 0.02% of 360,000 active;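 active means activation above the run cutoff, the mean activation of all test compounds plus 3 SD, cut at about 40% in these data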;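 further: peak over basal fluorescence ratio in a 140 s read after ATP addition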
* hit, by the source's call; . = no result given.

SMILES	CHO-K1 Ca ag	CHRM1 agonist	CHRM1 PAM	CHO-K1 Ca antag	M1 antag	M1 PAM parental
CCN=C(Nc1cccc(F)c1)SC1CC(=O)N(c2ccc(OC)cc2)C1=O (centres undefined)	7.9	-3.9	-16.4	-1.9	20.8	1.8
CC1CCN(CCOc2ccc(OCc3ccccc3)cc2)CC1	2.2	-10.7	-24.6	-9.3	61.4*	19.5
C=CCN1CCC(=O)C(C(=O)OCC)=C1C(=O)OCC	0.7	-0.7	3.0	-5.8	-9.3	9.9
Cc1ccccc1CN1CC2=C(CCN(Cc3ccccc3)C2=O)N2CCN=C12	1.1	-1.8	-1.5	-5.5	9.1	1.1
Nc1c(C(=O)C2CC2)sc2nc(-c3cccs3)cc(C(F)(F)F)c12	7.5	19.0*	-9.2	9.9	37.4	12.2
CCCC[n+]1ccn(-c2nc3ccccc3nc2[N-]S(=O)(=O)c2ccc(C)cc2)c1	0.5	0.8	2.8	-6.1	-7.2	13.2
CC(C)(C)c1ccc(S(=O)(=O)N2CCC(O)(c3ccc(Cl)cc3)CC2)cc1	4.7	-3.6	-24.9	-0.9	70.9*	5.4
CN(Cc1cccnc1)C(=O)c1cc(COc2ccc3c(c2)CCCC3)on1	12.7	0.4	-21.4	11.8	63.5*	-2.3
CN(CC(=O)Nc1ccc(Cl)cc1)C(=O)COc1ncnc2ccccc12	0.1	-5.2	-4.3	-5.2	3.3	-21.3
COc1ccc(CC(=O)Nc2cccc(-c3nnc(-c4ccccc4)o3)c2)cc1OC	5.6	2.1	-15.8	-5.5	29.5*	10.9
O=C(NC1CCCC1)c1noc2c1CCCCC2	-0.4	-3.6	-19.4	-4.7	37.5*	10.9
CCOc1ccc(C2C(C#N)=C(N)SC(N)=C2C#N)c(OCC)c1	7.1	17.8*	-2.5	-8.5	3.0	13.2
COc1ccc(C(=O)C2CCCN(C/C=C/c3ccccc3OC)C2)c(OC)c1 (centres undefined)	0.2	-9.8	-28.3	11.7	51.1*	-11.3
CN(C)CCNc1ccc(Cl)cc1[N+](=O)[O-]	0.6	-7.8	-25.3	1.6	34.7*	7.8
Cc1ncc([N+](=O)[O-])n1CC(O)CCl (centres undefined)	1.3	16.8*	-0.4	-12.7	-21.7	29.8
N=c1sccn1CC(=O)Nc1ccc(S(N)(=O)=O)cc1	0.2	-6.0	2.0	-3.3	-3.0	-4.3
O=C(NCC(=O)N1CCN(C/C=C/c2ccccc2)CC1)c1ccc(Br)cc1	2.1	18.1*	-14.6	-19.8	33.0*	7.4
CNS(=O)(=O)c1c(C)cc(C)c(N(C)S(=O)(=O)c2ccccc2)c1C	1.5	0.9	8.2	12.4	5.7	-2.6
CS(=O)(=O)N(CC(=O)Nc1c(F)cccc1F)c1ccc(C23CC4CC(CC(C4)C2)C3)cc1	0.9	21.0*	5.0	-15.4	10.9	9.4
CN1CCN(NC(=O)c2cc(-c3cccc(Cl)c3)nc3ccccc23)CC1	1.9	-3.4	12.9	-10.4	-7.7	20.2
CCCCn1nnnc1C1(C)CCC(=O)N1Cc1ccco1 (centres undefined)	0.2	.	.	-11.9	.	16.2
CC#CC[N+](C)(C)CCCCCCCCCCCC	0.5	-10.1	-27.1	-7.7	41.0*	16.3
CCOc1ccccc1-c1ccc2nccn2c1	1.5	-8.6	-30.2	-10.8	61.3*	-8.2
CCCCSCCCNC(=O)Nc1ccc(CC)cc1	2.1	-4.5	-0.8	-6.0	6.2	-11.8
CC(C)(C)c1ccc(CC(=O)N2CCC2(C)C(=O)NS(=O)(=O)c2ccc(Cl)s2)cc1 (centres undefined)	0.3	-1.9	2.8	-12.8	-8.3	11.6
SMILES	CHO-K1 Ca ag	CHRM1 agonist	CHRM1 PAM	CHO-K1 Ca antag	M1 antag	M1 PAM parental
Cc1ccc(Cl)cc1-c1cc(C(=O)NCc2cc(C(F)(F)F)cc(C(F)(F)F)c2)[nH]n1	1.2	-3.3	-24.0	-3.2	46.5*	11.4
COC(=O)c1ccc(CN2CCC(CO)(Cc3cccc(OC)c3)CC2)cc1	0.1	-7.0	-27.6	3.8	74.6*	4.5
CCCS(=O)(=O)NC(=O)C1(C)CCN(C(=O)c2cc(C)nn2C(C)(C)C)C1 (centres undefined)	0.6	-2.4	6.1	-9.8	-7.2	18.6
O=C(CN1C(=O)NC2(CCCc3ccccc32)C1=O)NC1CCCCC1 (centres undefined)	0.7	-2.0	5.5	-6.0	7.4	-19.1
Cc1ccc(S(=O)(=O)CC(c2ccccc2)N2CCCCC2)cc1 (centres undefined)	-0.6	-4.3	-7.2	26.9*	9.1	-15.9
CN(Cc1ccccc1)C(=O)c1ccccc1N(C)S(=O)(=O)c1ccccc1	1.3	-1.4	10.8	3.2	-6.5	-16.1
